We go through 44 compounds from publication PMC12548414.

About 20 (1%) of roughly 1,600 compounds showed an effect of 50% or more. Many of the other results were omitted from the sample, so strong results are more common in it than they were.

The assay relates to T1, E. coli pLC1021 (luc-trpAt trans-translation reporter).
T1 construct: pLC1021 luc-trpAt reporter strain
Also noted: species or system Escherichia coli pLC1021; luc-trpAt non-stop luciferase reporter; luminescence rises when trans-translation is inhibited; normalized to KKL-35 and DMSO. The settings on record: reporter signal, KKL-35 = 100%; rise means trans-translation inhibition; 2 h, 20 µM. The protocol:
The luciferase screen was performed as previously described ([16]). […] 48 µL of cells was transferred to white 96-well plates, and 2 µL DMSO or 20 µM compound, or 20 µM KKL-35 was added. Plates were sealed with adhesive film, vortexed gently to mix, and incubated at room temperature for 2 h. 50 µL Bright-Glo reagent (Promega, Madison, WI) was added to each well, and the plates were sealed with adhesive film, vortexed vigorously, and incubated for an additional 10 min at room temperature. Luminescence was measured at 560 nm using a SpectraMax i3 microplate reader and readings for each plate were normalized to the average of three KKL-35-treated wells (positive control) and three DMSO-treated wells (negative control) within the plate to correct for plate-to-plate and day-to-day variations. Results from at least two biological repeats were averaged, and GraphPad Prism was used to plot the data. We screened a library of 1,601 anti-tubercular small molecules for their ability to inhibit trans-translation using a luciferase reporter in Escherichia coli. In this luc-trpAt reporter, the firefly luciferase gene has a trpA transcriptional terminator before the stop codon, such that luciferase is translated from a non-stop mRNA ([16]). When trans-translation is active, the luciferase will be tagged and degraded, but when trans-translation is inhibited, active luciferase will accumulate, resulting in a luminescent signal when luciferin is added. Luciferase activity was measured after growth in the presence of compounds from the library at 20 µM, using the known trans-translation inhibitor KKL-35 as a positive control (Fig. 1A) ([16], [17]). Compounds with activity one standard deviation above the median were scored as positive (Fig. S1 and Table S1).
Take `COc1ccc(CNCc2cn(-c3cccc(F)c3)nc2-c2ccc(C)o2)cc1` [KKL-0321]: the “% activation” value is on record as 0%.

In the case of `COC(=O)[C@@H]1Cc2c([nH]c3ccccc23)[C@H]2C[C@H](NCc3cccnc3)C[C@@H](c3ccc(C(F)(F)F)cc3)N21` [KKL-1613], the “% activation” value is reported as 0%. Then `C(=C\c1nc(N2CCCC2)c2ccccc2n1)/c1ccccc1` [KKL-1269], with 0%; and `CCC(Sc1nc2ccccc2o1)C(=O)Nc1nnc(C)s1` (centres unmarked) [KKL-1356], with 2%; and `C#CCOc1cccc(CN2CCn3cccc3C2CC)c1` (centres unmarked) [KKL-0516], with 0%.

As to `CCOC(=O)c1ccc(NC(=O)c2ccc(C)s2)cc1` [KKL-0584], the “% activation” value stood at 0%. The value for `COc1ccc(C(C)(C)C)cc1N=C(S)Nc1ccc(Cl)c(Cl)c1` [KKL-1535] was 0%. For `Cc1cc([N+](=O)[O-])ccc1NC(=O)CN1C2CCC1CC(NC(=O)NC13CC4CC(CC(C4)C1)C3)C2` (centres unmarked) [KKL-1619], the “% activation” value stood at 0%. With `O=[N+]([O-])c1cc(O)c2ncccc2c1` [KKL-0003], the “% activation” value is on record as 46%. On to `Cc1ccc2nc(C(F)(F)F)c(C(=O)NCc3cc(Cl)cc(Cl)c3)n2c1` [KKL-1785], for which the “% activation” value stood at 16%.

Turning to `CC(=O)NC(=S)NNC(=O)c1ccc(-c2ccccc2)cc1` [KKL-0063], the “% activation” value amounted to 99%. Consider `Cc1ccc(-c2cc(C(=O)N3CCCC(N4CCN(c5ccccc5C)CC4)C3)[nH]n2)s1` (centres unmarked) [KKL-0485], for which the “% activation” value amounted to 0%. As to `Cc1nn2c(O)cc(C(C)(C)C)nc2c1-c1ccccc1` [KKL-0891], the “% activation” value was 17%. Turning to `Cc1ccc2cc3c(nc2c1C)OC(=O)N(C1CCCC1)C3` [KKL-0690], the “% activation” value is listed as 1%.

Consider `Cc1ccc(C(=O)NCCC2=CCCCC2)cc1Br` [KKL-1393], for which the “% activation” value is given as 0%. The value for `Cc1ccc(-c2csc(-c3ccncc3)n2)cc1C` [KKL-0956] was 0%; that for `OC(CN1CCC2(CC1)CC(O)c1cc(F)ccc1O2)c1ccc2c(c1)CCCC2` (centres unmarked) [KKL-0925] was 0%; that for `CSc1ncc(CN2CCCC(C(=O)c3ccc(-c4ccccc4)c(F)c3)C2)cn1` (centres unmarked) [KKL-0344] was 0%.

In the case of `Cc1oc2ccccc2c1CN(CCCn1ccnc1)Cc1cccc(F)c1` [KKL-0544], the “% activation” value turned out to be 0%. Consider `NC1CCc2nc(-c3cccnc3)nc(Nc3ccc(C(F)(F)F)cc3)c2C1` (centres unmarked) [KKL-0526], for which the “% activation” value was determined as 137%. Turning to `O=C(Nc1cccc(Cl)c1)Nc1ccccc1OC(F)(F)C(F)F` [KKL-0431], the “% activation” value came to 21%.

As to `Clc1nnc(N2CCCC2)c2ccccc12` [KKL-1738], the “% activation” value is reported as 0%. The value for `CSc1ncc(C(=O)NC2(c3ccccc3)CCCC2)cn1` [KKL-0465] was 0%. The value for `CCc1cc(C(=O)OC)c(N=C(S)NCc2ccc(Cl)c(Cl)c2)s1` [KKL-1547] was 0%; that for `CCN1CCN(c2cc3c(cc2F)c(=O)c(C(=O)O)cn3C2CC2)CC1` [KKL-0903] was 6%. The value for `O=C(c1cnn(C(=O)c2ccco2)c1)c1cc(F)ccc1O` [KKL-1685] was 3%; that for `COC(=O)[C@@H](NC(=O)c1cc(COc2c(F)cccc2F)on1)c1ccccc1` [KKL-0496] was 8%; that for `Cc1cc(NCc2ccccn2)n2ncc(-c3ccccc3)c2n1` [KKL-0947] was 0%. For `Cc1ccc(-n2cc(CNCCCn3ccnc3)c(-c3cccc(C)c3)n2)cc1` [KKL-0662], the “% activation” value came out at 0%. In the case of `COC(=O)CSc1nc(N)c2c3c(sc2n1)CCCC3` [KKL-0994], the “% activation” value is given as 9%. As for `CCc1c(C)c2ccc(OCC(=O)OC)c(C)c2oc1=O` [KKL-1278], the “% activation” value turned out to be 0%. Then `O=C(Nc1ccc2c(c1)OCCO2)c1cccc2nc3ccccc3nc12` [KKL-0843], with 0%. As for `CCCc1ccc2oc(C(=O)NCCc3ccc(O)cc3)c(C)c2c1` [KKL-1185], the “% activation” value is listed as 2%.

`O=C(O)c1ccc(NC(=S)NC(=O)c2ccc(-c3ccccc3)cc2)cc1` [KKL-1292]: the “% activation” value was 0%. As for `COc1cc2cc(-c3nc4ccccc4[nH]3)c(N)nc2cc1OC` [KKL-0395], the “% activation” value came to 22%. Take `O=C(NCCCn1ccnc1)c1cccnc1Nc1cccc(C(F)(F)F)c1` [KKL-0554]: the “% activation” value is 15%. On to `c1ccc(-c2nn(-c3ccccc3)cc2CNC2CCCc3c2cnn3-c2ccccn2)cc1` (centres unmarked) [KKL-1169], for which the “% activation” value was 0%. Regarding `Cc1cc(Nc2ccccc2)n(-c2nc3ccccc3[nH]2)n1` [KKL-0835], the “% activation” value is recorded as 21%. With `COc1ccccc1C(=O)NNC(=S)NC(=O)c1ccc(-c2ccccc2)cc1` [KKL-0561], the “% activation” value is reported as 11%.

Take `Cc1nc(C2CCNCC2)ncc1-c1nc(N2CCCCCC2)ncc1-c1ccc(F)cc1` [KKL-0335]: the “% activation” value is 0%. `CCC(C)NCCCOc1ccc(Cl)c2ccccc12` (centres unmarked) [KKL-1428]: the “% activation” value amounted to 0%.

As to `O=C(Nc1ccc(Oc2cccnc2)cc1)C1Oc2ccccc2O1` [KKL-0696], the “% activation” value came out at 0%. With `Cn1nc(-c2ccc3ccccc3c2)cc1[C@H]1CN2CC[C@H]1C[C@@H]2COC(=O)Nc1cccc(C(F)(F)F)c1` [KKL-0323], the “% activation” value was 0%. In the case of `Cc1cccc(NC(=S)NC(=O)CC23CC4CC(CC(C4)C2)C3)c1` [KKL-1311], the “% activation” value is reported as 0%.
